Counter-ions that a name gives are not always drawn.
Each compound was assayed on Saccharomyces cerevisiae BY4741 SeMeCo community (assay: z-score of subpopulation abundance vs DMSO median, subpopulation auxotrophic for HLM; higher = larger share of this subpopulation than in DMSO controls). Conditions: 10 µM; 24 h; SM minimal medium; subpopulation (auxotrophy): HLM.
Outline: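 A community of Saccharomyces cerevisiae BY4741 was built from four plasmids that each restored one auxotrophy and encoded a distinct fluorescent protein. Pre-grown overnight to OD600 1.0 and diluted to 0.3, it was dispensed at 70 µl into 384-well plates acoustically predosed with library drugs for a final 10 µM, and grown 24 h in minimal SM medium. Cells were then paraformaldehyde-fixed and imaged by automated confocal microscopy. Thresholds and autofluorescence correction came from single-auxotroph fluorescent strains, and each subpopulation's abundance was scored as a z-score relative to the vehicle-well median.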
For `COc1cc(O)c(C(=O)Nc2nc(C(=O)NCCN(C(C)C)C(C)C)cs2)cc1OC` [Acotiamide hydrochloride], the “z-score of subpopulation abundance” value was 0.13.
With `Cc1onc(-c2c(F)cccc2Cl)c1C(=O)N[C@@H]1C(=O)N2[C@@H]1SC(C)(C)[C@@H]2C(=O)O` [Flucloxacillin sodium] the “z-score of subpopulation abundance” value was -0.51.
`Cc1ncc([N+](=O)[O-])n1CC(O)CCl` (stereo not drawn) [Ornidazole] was tested, and the “z-score of subpopulation abundance” value was -0.03.
In the case of `OC(CCCN1CCCCC1)(c1ccccc1)c1ccccc1` [Diphenidol HCl], the “z-score of subpopulation abundance” value is reported as -0.07.
In the case of `Cc1ccccc1OCC(O)CO` (stereo not drawn) [Mephenesin], the “z-score of subpopulation abundance” value is reported as -0.4.
With `CC(C)c1c(C(=O)Nc2ccccc2)c(-c2ccccc2)c(-c2ccc(F)cc2)n1CC[C@@H](O)C[C@@H](O)CC(=O)O` [Atorvastatin Calcium] the “z-score of subpopulation abundance” value was 9.32.
`C[C@@H](O)[C@H]1C(=O)N2C(C(=O)[O-])=C(SC3Cn4cnc[n+]4C3)[C@H](C)[C@H]12` (stereo partly drawn) [Biapenem] was tested, and the “z-score of subpopulation abundance” value was -0.52.
`CO/N=C(\C(=O)N[C@@H]1C(=O)N2C(C(=O)OC(C)OC(C)=O)=C(COC(N)=O)CS[C@H]12)c1ccco1` (stereo partly drawn) [Cefuroxime axetil] was tested, and the “z-score of subpopulation abundance” value was -0.11.
With `Cc1cc(=O)n(-c2ccccc2)n1C` [Antipyrine] the “z-score of subpopulation abundance” value was -0.18.
With `Oc1c(Cl)cc(Cl)c2cccnc12` [Chloroxine] the “z-score of subpopulation abundance” value was 45.7.
For `CC1(C)CC[C@]2(C(=O)O)CC[C@]3(C)C(=CC[C@@H]4[C@@]5(C)CC[C@H](O)C(C)(C)[C@@H]5CC[C@]43C)[C@@H]2C1` [Oleanolic Acid], the “z-score of subpopulation abundance” value was 0.33.
With `CCOC(=O)C1=C(C)NC(C)=C(C(=O)OC)C1c1cccc(Cl)c1Cl` (stereo not drawn) [Felodipine] the “z-score of subpopulation abundance” value was 8.73.
For `O=C1CCc2cc(OCCCCc3nnnn3C3CCCCC3)ccc2N1` [Cilostazol], the “z-score of subpopulation abundance” value was -0.55.
For `Cc1nnc(SCC2=C(C(=O)O)N3C(=O)[C@@H](NC(=O)Cn4cc(Cl)c(=O)c(Cl)c4)[C@H]3SC2)s1` [Cefazedone], the “z-score of subpopulation abundance” value was -0.49.
For `CS(=O)(=O)c1ccc([C@@H](O)[C@@H](CO)NC(=O)C(Cl)Cl)cc1` [Thiamphenicol], the “z-score of subpopulation abundance” value was -0.85.
`O=C(O)CCNC(=O)c1ccccc1` [Betamipron] was tested, and the “z-score of subpopulation abundance” value was -1.05.
For `O=c1cc(-c2ccc(O)c(O)c2)oc2cc(O)cc(O)c12` [Luteolin], the “z-score of subpopulation abundance” value was -0.56.
In the case of `CN1C[C@@H]2C[C@H]1CN2c1cc2c(cc1F)c(=O)c(C(=O)O)cn2C1CC1` [Danofloxacin Mesylate], the “z-score of subpopulation abundance” value is reported as -0.5.
In the case of `CC(=O)Oc1ccccc1C(=O)O` [Aspirin], the “z-score of subpopulation abundance” value is reported as 0.21.
In the case of `Cc1noc(NS(=O)(=O)c2ccc(N)cc2)c1C` [Sulfisoxazole], the “z-score of subpopulation abundance” value is reported as 1.44.
With `O=C(NCCO[N+](=O)[O-])c1cccnc1` [Nicorandil] the “z-score of subpopulation abundance” value was -0.83.
`O=C1C(CC[S+]([O-])c2ccccc2)C(=O)N(c2ccccc2)N1c1ccccc1` (racemic) [(+/-)-Sulfinpyrazone] was tested, and the “z-score of subpopulation abundance” value was 0.61.
`CCCCCCCCCC(=O)N[C@@H](Cc1c[nH]c2ccccc12)C(=O)N[C@H](CC(N)=O)C(=O)N[C@@H](CC(=O)O)C(=O)N[C@@H]1C(=O)NCC(=O)N[C@@H](CCCN)C(=O)N[C@@H](CC(=O)O)C(=O)N[C@H](C)C(=O)N[C@@H](CC(=O)O)C(=O)NCC(=O)N[C@H](CO)C(=O)N[C@@H]([C@H](C)CC(=O)O)C(=O)N[C@@H](CC(=O)c2ccccc2N)C(=O)O[C@@H]1C` [Daptomycin] was tested, and the “z-score of subpopulation abundance” value was 0.48.
`CCn1cc(C(=O)O)c(=O)c2cc(F)c(N3CCN(C)CC3)cc21` [Pefloxacin Mesylate] was tested, and the “z-score of subpopulation abundance” value was -0.1.
With `OCc1ccc(Cl)cc1Cl` [2,4-dichlorobenzyl alcohol] the “z-score of subpopulation abundance” value was 0.03.
`CN(C)CCC=C1c2ccccc2CCc2ccccc21` [Amitriptyline HCl] was tested, and the “z-score of subpopulation abundance” value was -1.26.
With `COc1ccccc1OCC(O)CN1CCN(CC(=O)Nc2c(C)cccc2C)CC1` (stereo not drawn) [Ranolazine] the “z-score of subpopulation abundance” value was 0.19.
In the case of `COc1cc(C(C)=O)ccc1OCCCN1CCC(c2noc3cc(F)ccc23)CC1` [Iloperidone], the “z-score of subpopulation abundance” value is reported as 0.44.
In the case of `Cc1ccc(Sc2ccccc2N2CCNCC2)c(C)c1`, the “z-score of subpopulation abundance” value is reported as -0.35.
`Nc1ccc(S(=O)(=O)Nc2ccccn2)cc1` [Sulfapyridine] was tested, and the “z-score of subpopulation abundance” value was -0.9.
`CN1CC(=O)N2[C@H](c3ccc4c(c3)OCO4)c3[nH]c4ccccc4c3C[C@@H]2C1=O` [Tadalafil] was tested, and the “z-score of subpopulation abundance” value was 1.64.
With `CCOC(=O)C1=C[C@@H](OC(CC)CC)[C@H](NC(C)=O)[C@@H](N)C1` [Oseltamivir Phosphate] the “z-score of subpopulation abundance” value was 0.29.
In the case of `O=C(c1ccc(OCCN2CCCCC2)cc1)c1c(-c2ccc(O)cc2)sc2cc(O)ccc12` [Raloxifene HCl], the “z-score of subpopulation abundance” value is reported as -0.47.

Reference: the supplement of paper PMC8975748
